Assay results as given in PubChem BioAssay AID1486 (The Scripps Research Institute Molecular Screening Center, 2009).
The whole screen tested about 220,000 compounds, of which about 2,400 (1.1%) were called active.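 How the source made its calls: active means inhibition above a per-campaign cutoff, the mean inhibition of all tested compounds plus 3 SD (cut at about 27% in these data); inactive means the rest.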 The sample as a whole holds a higher share of actives than the screen did.

Assay: parental Ba/F3 cell viability inhibition, counter-screen for JAK2V617F inhibitor project, murine pro-B, CellTiter-Glo luminescence (AID 1486);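 further: 0% = DMSO wells and 100% = JAK Inhibitor I control wells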
Conditions: CellTiter-Glo ATP luminescence, at 5.6 µM, hits give high values

Compound | inhibition
O=C(COc1ccccc1F)NNC(=O)c1ccc(N2CCCCC2)c([N+](=O)[O-])c1 | 2.6% (inactive)
Cc1csc(NC(=O)NC2(C(F)(F)F)Oc3ccccc3O2)n1 | 13.6% (inactive)
Fc1ccc2[nH]c3c(N4CCN(Cc5ccc6c(c5)OCO6)CC4)ncnc3c2c1 | 43.4% (active)
CCOC(=O)C1=C(c2ccc(OC)cc2)C(=O)c2ccccc2C1=O | 29.1% (active)
COc1ccccc1NC1=NC2(CCCC2)N=C(N)N1 | 10.5% (inactive)
Oc1ccc2ccccc2c1N=Nc1nccs1 | 101% (active)
O=[N+]([O-])c1cccc(Nc2c3ccccc3nc3ccccc23)c1 | 2.06% (inactive)
O=C(C[n+]1cc(-c2ccc(Cl)c(Cl)c2)n2c1CCC2)c1cccs1 | 10.5% (inactive)
Cc1ccc(-c2nn(-c3ccccc3)cc2CN(Cc2ccccc2)C(=O)CCC(=O)O)o1 | 6.11% (inactive)
CCN1CCN(C(c2cccnc2)c2cc(Cl)c3cccnc3c2O)CC1 (stereo unspecified) | 4.4% (inactive)
COc1ccc(S(=O)(=O)NCC2CCCN(C(=O)c3occc3C)C2)cc1 (stereo unspecified) | 7.62% (inactive)
Cn1c(=O)c2c(nc(NCCc3ccccc3)n2Cc2ccccc2)n(C)c1=O | 6.77% (inactive)
CC(C)CCN1CCN(Cc2cn[nH]c2C2CCCCC2)CC1CCO (stereo unspecified) | 5.24% (inactive)
CCCCCc1ccc(-c2ccc(C(=O)O)cc2)nc1 | 6.06% (inactive)
COc1ccc(Cn2c(-c3ccc(Cl)cc3)c[n+]3ccccc23)cc1 | 76.4% (active)
COc1ccc(NS(=O)(=O)c2ccc(NC(=O)c3ccc(N(C)S(C)(=O)=O)cc3)cc2)cc1 | 5.44% (inactive)
COc1cc(/C=C2/C(=O)ON=C2C)ccc1OCc1cccc(F)c1 | 59.9% (active)
CN(NC(=O)c1ccccc1F)c1nc(C(F)(F)F)nc2ccccc12 | 73.9% (active)
Cc1ccc(S(=O)(=O)Nc2ccc3ncccc3c2)cc1 | 37.5% (active)
O=c1oc2ccccc2cc1-c1csc(Nc2ccc(O)cc2)n1 | 37.3% (active)
CCOC(=O)C1CCN(C(=O)/C=C/c2cc(OC)c(OC)c(OC)c2)CC1 | 2% (inactive)
CSc1ccc(/C=N/NC(=O)c2cccc(Cl)c2)cc1 | 1.81% (inactive)
NC1=NC2(CCCCC2)N(c2ccc(F)cc2F)C(N)=N1 | 5.17% (inactive)
COc1ccc2c(c1OC)C(=O)OC2Nc1nc(-c2ccccc2)cs1 (stereo unspecified) | 40.2% (active)

Compound | inhibition
O=C(Nc1cccc(F)c1)c1ccc(S(=O)(=O)N2CCCC2)cc1 | 7.79% (inactive)
COc1ccc(NC(=O)/C(Cl)=C(/Cl)S(=O)Cc2ccc(C)cc2)cn1 (stereo unspecified) | 103% (active)
Cc1csc(NC(=O)c2ccc(-c3ccc(Cl)cc3Cl)o2)n1 | 5.38% (inactive)
O=C(Nc1ccccc1Cl)c1ccc2nsnc2c1 | 9.68% (inactive)
O=c1c2ccccc2nc2n1C(CSc1ccc(F)cc1)CN2 (stereo unspecified) | 3.79% (inactive)
CCc1cc(CNC(=O)CC2C(=O)NCCN2Cc2ccccc2C(F)(F)F)on1 (stereo unspecified) | 2.77% (inactive)
O=C1CCCN1CCCNc1ncnc2c1[nH]c1ccccc12 | 2.08% (inactive)
Cc1nc(-c2ccccc2)cn2c1nc1ccccc12 | 6.83% (inactive)
C[C@@H]1C[C@@H]2O[C@H]2/C=C\C=C\C(=O)Cc2c(Cl)c(O)cc(O)c2C(=O)O1 | 104% (active)
CC1=NOC(=O)/C1=C\c1ccccc1 | -2.02% (inactive)
C=CC[n+]1c(-c2ccc(C)cc2)csc1NNC(=O)Nc1ccccc1 | 57.4% (active)
CNC(=O)Nc1cc(C(C)(C)C)no1 | 54.8% (active)
CCN(CC)CCCN=Cc1c(O)n(-c2ccc(C)cc2)c(=O)c2ccccc12 | 1.41% (inactive)
CCOC(=O)c1c(-c2ccc(C)cc2)csc1/N=C(\C)C1=C(O)c2ccccc2C1=O | -0.41% (inactive)
CCN(C(=O)COC(=O)c1c(NC(C)=O)sc(C)c1C)C1CCS(=O)(=O)C1 (stereo unspecified) | 8.25% (inactive)
CCN1/C(=C/C(=S)Nc2ccccc2)Sc2ccccc21 | 0.08% (inactive)
NS(=O)(=O)c1ccc(CNC(=O)c2cnccn2)cc1 | -6.36% (inactive)
CCOC(=O)c1ccc(NC(=S)N2CCCC2)cc1 | 0.86% (inactive)
Cc1noc(C)c1C(=O)OCC(=O)/C=C1\N(C)c2ccccc2C1(C)C | 4.98% (inactive)
CCN(CC)CCn1c(N)c(S(=O)(=O)c2ccccc2)c2nc3ccccc3nc21 | 5.27% (inactive)
Cc1cc(Cl)ccc1C(=O)C1CCCN(C(=O)CCN2CCCO2)C1 (stereo unspecified) | 0.61% (inactive)
COC(=O)C1=C(N)Oc2c(oc(CO)cc2=O)C1c1c(F)cccc1Cl (stereo unspecified) | 1.36% (inactive)
COC(=O)c1noc(C)c1-c1ccnn1C(=O)c1ccc(Cl)cc1 | -1.68% (inactive)
Cc1cc(NC(=O)Nc2ccc(Cl)cc2)n(-c2ccccc2)n1 | 0.47% (inactive)

Compound | inhibition
Cc1ccc(CNC(=O)C2CC(c3ccccc3[N+](=O)[O-])=NO2)o1 (stereo unspecified) | 0.33% (inactive)
COc1ccc(-c2csc(-c3cccs3)n2)cc1OC | 6.08% (inactive)
COCCCNC(=O)Cn1cc(/C=C(\C#N)C(=O)N2CCN(c3ccccc3)CC2)c2ccccc21 | 2.71% (inactive)
CCOC(=O)N1CCN(C(c2cccnc2)c2ccc3cccnc3c2O)CC1 (stereo unspecified) | 35.8% (active)
COc1ccc(CC(NC(C)=O)C(=O)NC2CCN(C(=O)C3CC3)CC2)cc1OC (stereo unspecified) | -2.26% (inactive)
COc1ccc(C(=O)Nc2ccc(F)cc2F)cc1 | -0.96% (inactive)
O=S(=O)(NCc1ccco1)c1cnc(Cl)c(Cl)c1 | -2.02% (inactive)
CCCCNC(=O)OCCSCCS(=O)(=O)c1ccc(Cl)cc1 | -2.09% (inactive)
Cc1cc(OCCN2CCCC2)ccc1C(C)C | 1.72% (inactive)
Cn1c(=O)c2c(nc(N/N=C/c3cccs3)n2Cc2ccc(Br)cc2)n(C)c1=O | 2.68% (inactive)
Brc1ccc2ncnc(NCc3cccnc3)c2c1 | -4.51% (inactive)
O=C(CSc1nc2cc3c(cc2c(=O)n1CCC1=CCCCC1)OCO3)NCc1ccco1 | 33.2% (active)
COC(=O)c1cc(NC(=O)c2ccco2)ccc1N1CCOCC1 | 1.48% (inactive)
COc1ccc(C2C=C(c3ccc(Br)cc3)Nc3nc(NS(C)(=O)=O)nn32)cc1 (stereo unspecified) | -0.92% (inactive)
CN(C(=O)COc1ncnc2c1cnn2-c1ccccc1)C1CCCCC1 | -1.06% (inactive)
Cc1cc(NC(=O)CSc2nc3cc(Cl)ccc3c(=O)n2Cc2ccco2)no1 | 8.02% (inactive)
Cc1cc(/C=N/Nc2ccc([N+](=O)[O-])cn2)c(C)n1-c1cccc(C(=O)O)c1 | -1.49% (inactive)
COCCOC(=O)C1=C(C)NC(=O)CC1c1cc2c(cc1Br)OCO2 (stereo unspecified) | 3.68% (inactive)
COn1c(=O)c(=O)n(OC)c2ccccc21 | 3.35% (inactive)
c1ccc(Cc2cc[n+](Cc3ccccc3)cc2)cc1 | 71.7% (active)
CC1(C)C=C2[C@H]3CC[C@@H]4[C@@]5(C)CCC(=O)C(C)(C)[C@@H]5CC[C@@]4(C)[C@]3(C)CC[C@@]2(C(=O)O)CC1 | 4.85% (inactive)
CCN1/C(=C/c2ccc3ccc(C)cc3[n+]2CC)Sc2ccccc21 | 87.6% (active)
Cc1ccc(OC(=O)c2c(C)nn(-c3ccccc3)c2C)cc1 | -2.11% (inactive)
CCOC(=O)N1CCN(C(=O)C2CCN(c3ncnc4c3sc3cccc(F)c34)CC2)CC1 | 40.6% (active)

Compound | inhibition
O=C(O)c1ccn(COc2ccc(Br)cc2)n1 | 6.73% (inactive)
Nc1nc(Sc2ncccc2[N+](=O)[O-])n[nH]1 | -0.31% (inactive)
CC12CCC(C(=O)N(NC(=O)c3ccccc3O)C1=O)C2(C)C (stereo unspecified) | 8.25% (inactive)
Cc1ccc2c(c1)C(O)(CC(=O)c1cccc(-n3cccc3)c1)C(=O)N2 (stereo unspecified) | 9.56% (inactive)
Cc1ncoc1C(=O)N1CCCC(C(=O)c2ccc3c4c(cccc24)CC3)C1 (stereo unspecified) | 5.56% (inactive)
Cc1ccc(OCC(=O)Nc2ccc(S(=O)(=O)Nc3ccccn3)cc2)cc1 | 0.56% (inactive)
COc1ccc(CCNS(=O)(=O)c2ccc(C(=O)NCc3ccco3)cc2)cc1OC | 3.88% (inactive)
O=C1CCCCC1C(=O)c1ccccc1 (stereo unspecified) | 0.06% (inactive)
O=C(CNS(=O)(=O)c1ccccc1)NCC(=O)OCc1ccccc1F | 8.12% (inactive)
Cc1cc(C)cc(OCC(=O)Nc2ccc(S(=O)(=O)Nc3ccccn3)cc2)c1 | -1.55% (inactive)
CCNC(=O)c1sccc1-n1cccc1 | 2.59% (inactive)
COC(=O)c1sccc1NC(=O)CC1C(=O)NCCN1C(=O)Nc1ccc(F)cc1F (stereo unspecified) | -2.58% (inactive)
CN(Cc1ccccc1)C(=O)CCc1ccccc1 | 1.56% (inactive)
O=C(NNc1ccccn1)c1ccc(Cl)nc1 | 3.58% (inactive)
Cc1cc(C)c(NC(=O)CN2CCOCCOCCOCCOCC2)c(C)c1 | 2.62% (inactive)
S=c1[nH]nc(-c2ccccc2)n1/N=C/c1c[nH]c2ccccc12 | 0.81% (inactive)
COC(=O)C1NN=C(C(=O)c2ccc(Br)cc2)C1c1cccc(Br)c1 (stereo unspecified) | 5.65% (inactive)
Oc1ccc(N=Nc2nccs2)c(O)c1 | 0.92% (inactive)
CSC1=NCCN1C(=O)Cc1cccc2ccccc12 | 2.66% (inactive)
CC1CCN(c2c(NCc3ccc(C(=O)NCc4ccccc4)cc3)c(=O)c2=O)CC1 | -0.24% (inactive)
CCN(CC)CCNCc1ccc(OCc2ccc(Cl)nc2)c(OC)c1 | 2.52% (inactive)
CCCOn1c(-n2nc(C)cc2C)nc2ccccc2c1=O | 34% (active)
COc1cccc(OC)c1C(=O)Nc1ccc(N2CCCCC2)cc1 | 9.75% (inactive)
C[C@@H](C(=O)N1CCNCC1)n1cc(CCC(=O)O)nn1 | -3.7% (inactive)
